Activity calls are given as the source filed them. Calls follow the shape of the dose curve; as a rule, active = well fitted curve in the direction sought with a large enough effect in the repeat runs; inconclusive = weak or mixed curves; inactive = flat fitted curve, though single readings scatter.
experiment: qHTS assay to test for compound auto fluorescence at 535 nm (green) in HepG2 cell free culture (AID 720686); settings: Cell-free medium, green autofluorescence 485/535 nm; series mostly up to 91.3 µM

Row | Compound | outcome
1 | Cc1cc(O)cc(C)c1Cl | inactive
2 | COCC(=O)O | inactive
3 | O=Nc1ccc(O)cc1 | inactive
4 | Oc1ccc(OCc2ccccc2)cc1 | inactive
5 | CC(C)Cc1ccccc1 | inactive
6 | CN(C)c1cccc(O)c1 | inactive
7 | CCOC(=O)C1OC1c1ccccc1 (centres undefined) | inactive
8 | Cc1cc(NS(=O)(=O)c2ccc(N)cc2)no1 | inactive
9 | CC1COc2ccccc2N1C(=O)C(Cl)Cl (centres undefined) | inactive
10 | CCc1ccc(O)cc1 | inactive
11 | OC1CCCC1 | inactive
12 | CCCCNC(N)=O | inactive
13 | CS(=O)(=O)c1ccc([C@@H](O)[C@@H](CO)NC(=O)C(Cl)Cl)cc1 | inactive
14 | Clc1cc(Cl)c(Cl)cc1Cl | inactive
15 | CC(C)(C)C(=O)C1C(=O)c2ccccc2C1=O | inactive
16 | CC(=O)Nc1ccc(C(=O)O)cc1 | inactive
17 | CCCCCCCCCCCCN | inactive
18 | CCCCC(CC)COC(C)=O (centres undefined) | inactive
19 | CCCCCC/C=C/CCCCCCCC(=O)O | inactive
20 | O=C1O[C@H](CO)[C@@H](O)[C@H](O)[C@H]1O | inactive

Row | Compound | outcome
21 | O=C1N=C(O)CN1/N=C/c1ccc(-c2ccc([N+](=O)[O-])cc2)o1 | inactive
22 | Nc1cc(-c2ccncc2)c[nH]c1=O | inactive
23 | OCC1CCCO1 (centres undefined) | inactive
24 | C[C@@H](O)[C@H]1C(=O)N2C(C(=O)O)=C(S[C@@H]3CN[C@H](C(=O)N(C)C)C3)[C@H](C)[C@H]12 | inactive
25 | CCCCCCCCCCC=CC1CC(=O)OC1=O (centres undefined) | inactive
26 | COC(=O)Nc1nc2ccc(Sc3ccccc3)cc2[nH]1 | inactive
27 | OCCOCCOCCOCCO | inactive
28 | O=C(O)c1ccc([N+](=O)[O-])cc1 | inactive
29 | C=C(C)C(=O)OCC(CC)(COC(=O)C(=C)C)COC(=O)C(=C)C | inactive
30 | Clc1ccc(Cl)c(Cl)c1Cl | inactive
31 | C=C1C2CCC(C2)C1(C)C (centres undefined) | inactive
32 | CC(C)(C)C1CCC(O)CC1 (centres undefined) | inactive
33 | Cc1ccc(N)c(S(=O)(=O)O)c1 | inactive
34 | O=c1c(-c2ccc(O)cc2)coc2cc(O)ccc12 | inactive
35 | COCC(C)O (centres undefined) | inactive
36 | CC1CC(OC(=O)c2ccccc2O)CC(C)(C)C1 (centres undefined) | inactive
37 | CCOC(=O)/C=C\C(=O)OCC | inactive
38 | CCCCCCCCCCCCOCC1CO1 (centres undefined) | inactive
39 | C[C@@H]1O[C@@H](OC[C@H]2O[C@@H](Oc3c(-c4ccc(O)c(O)c4)oc4cc(O)cc(O)c4c3=O)[C@H](O)[C@@H](O)[C@@H]2O)[C@H](O)[C@H](O)[C@H]1O | inactive

From PubChem BioAssay (Tox21)
